Data: PubChem BioAssay AID720504 (National Center for Advancing Translational Sciences (NCATS), 2013)
Screen size: about 360,000 compounds; about 10,000 (2.8%) were called active. About 4% were inconclusive and are not listed. The full list was thinned out, with actives kept by preference. Unmarked numbers belong to inactive results. Calls come from the whole dose curve; as a rule, active = well fitted inhibition curve with a large enough effect; inconclusive = small, poorly fitted or top-dose-only effect; inactive = flat fitted curve, though single readings scatter.
% is set by controls: 0 for no effect and ±100 for the full control effect; potency is the fitted concentration of half-maximal effect.
Note: nearly all actives have a fitted effect of over 65% in size.
Throughout, for max response, negative = inhibition: series mostly up to about 57 µM.

Each compound was assayed against Serine/threonine-protein kinase PLK1 (Homo sapiens) (UniProt P53350) (assay: qHTS for Inhibitors of PLK1-PDB (polo-like kinase 1 - polo-box domain): Primary Screen). Conditions: Plk1 PBD binding of FITC phosphopeptide, fluorescence polarization.
Sequence of Serine/threonine-protein kinase PLK1 (Homo sapiens) (P53350 whole entry, looked up, the tested form may be a part): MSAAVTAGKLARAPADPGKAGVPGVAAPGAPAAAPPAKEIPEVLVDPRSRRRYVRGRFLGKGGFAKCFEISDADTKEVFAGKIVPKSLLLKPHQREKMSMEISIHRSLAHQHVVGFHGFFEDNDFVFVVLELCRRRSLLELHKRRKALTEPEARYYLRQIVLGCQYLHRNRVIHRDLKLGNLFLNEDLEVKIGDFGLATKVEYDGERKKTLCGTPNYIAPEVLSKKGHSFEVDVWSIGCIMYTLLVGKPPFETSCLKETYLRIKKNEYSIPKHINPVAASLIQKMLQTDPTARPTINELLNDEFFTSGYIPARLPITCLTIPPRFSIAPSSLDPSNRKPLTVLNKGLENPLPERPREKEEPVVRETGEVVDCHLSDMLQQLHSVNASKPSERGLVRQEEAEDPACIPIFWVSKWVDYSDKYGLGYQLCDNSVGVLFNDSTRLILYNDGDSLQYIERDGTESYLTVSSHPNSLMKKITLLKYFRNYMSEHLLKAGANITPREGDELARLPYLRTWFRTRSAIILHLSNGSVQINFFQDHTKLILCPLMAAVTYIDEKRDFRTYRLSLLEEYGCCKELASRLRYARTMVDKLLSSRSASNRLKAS
For CC(=O)Nc1c(-c2ccc(C)cc2)nc2ccc(Cl)cn12, the max response, negative = inhibition was -2.35%.
CCOc1cc(/C=C2\C(=N)N3N=C(C)SC3=NC2=O)ccc1OCCOc1ccccc1 showed a max response, negative = inhibition of -10.7%.
For Cc1ccc2cccc([N+](=O)[O-])c2n1, the max response, negative = inhibition was 2.99%.
CC(C)CCC(=O)Nc1cc(S(=O)(=O)N2CCOCC2)ccc1N1CCCC1 gave a max response, negative = inhibition of -0.0205%.
Compound CC(C)Oc1cc(F)ccc1-c1cc(C(=O)Nc2cccc(Cl)c2)[nH]n1 has a max response, negative = inhibition of -2.39%.
CSc1nccc(NC(=O)c2ccc(C(C)(C)C)cc2)n1 showed a max response, negative = inhibition of -8.27%.
O=C(c1ccc(N2CCCC2=O)cc1)N1CCN(c2ccc(C(F)(F)F)cc2[N+](=O)[O-])CC1 was tested, and the max response, negative = inhibition was -12.4%.
Compound CN(C)c1ccc(/C=N/NC(=O)C(O)c2ccc(Br)cc2)cc1 (stereo unspecified) has a max response, negative = inhibition of -14.9%.
Cc1nc(C(F)(F)F)ccc1C(=O)N1CCC1(C)C(=O)NS(=O)(=O)c1ccc(F)cc1F (stereo unspecified) showed a max response, negative = inhibition of 1.72%.
Cc1ccc(NN=Nc2nc3c([nH]2)c(=O)n(C)c(=O)n3C)cc1 was tested, and the Potency was 23.8 µM (active).
For Cc1ccc(C)c(NC(=S)NNC(=S)Nc2ccc(C(C)C)cc2)c1, the Potency was 18.9 µM (active).
Cc1noc(C)c1-c1ccc(C(=O)NCc2ccncc2)c2occc12 was tested, and the max response, negative = inhibition was -3.63%.
Cc1no[n+]([O-])c1COc1ccccc1/C=C1\NC(=S)NC1=O was tested, and the max response, negative = inhibition was -11.5%.
CCOC(=O)N1C(=O)C[C@](Sc2ccc(C)cc2)(C(=O)OC)[C@H]1c1ccccc1 was tested, and the max response, negative = inhibition was -3.98%.
CC1(c2cccc(Br)c2)NC(=O)N(CC(=O)NCCC2=CCCCC2)C1=O (stereo unspecified) showed a max response, negative = inhibition of -9.46%.
CCCCCn1nnnc1C1c2ccccc2C(=O)N1Cc1ccco1 (stereo unspecified) gave a max response, negative = inhibition of -6.84%.
OC(c1ccc(F)cc1)c1ncc(-c2cccc(C(F)(F)F)c2)[nH]1 (stereo unspecified) gave a max response, negative = inhibition of 1.19%.
With COc1cc(C(=O)CCc2ccc3c(c2)OCO3)cc(OC)c1OC the max response, negative = inhibition was -9.68%.
In the case of OC(c1ccc(Cl)cc1)c1ncc(-c2ccc(Cl)cc2)[nH]1 (stereo unspecified), the max response, negative = inhibition is reported as 5.29%.
Work on COc1cccc(OC)c1C(=O)N1CCN(Cc2ccccc2F)CC1 yielded a max response, negative = inhibition of -14.6%.
For Cc1ccccc1C(=O)Nc1ccccc1NC(=O)c1ccccc1C, the max response, negative = inhibition was -16.3%.
In the case of O=S(=O)(NC(=S)Nc1ccccc1)c1ccc(F)cc1, the Potency is reported as 23.8 µM (active).
COc1ccc(C(CNC(=O)CSc2ccccc2)N2CCOCC2)cc1 (stereo unspecified) was tested, and the max response, negative = inhibition was -29.4%.
Work on O=C(Cc1ccccc1Cl)N1CCN(c2ccccn2)CC1 yielded a max response, negative = inhibition of -14.6%.
With CCOC(=O)C1(C)CCCN(C(=O)c2ccc(N(C)C)cc2)C1 (stereo unspecified) the max response, negative = inhibition was -5.89%.
O=S1(=O)CC(N2CCN(CCO)CC2)CN1Cc1cn(Cc2ccc(Cl)cc2)nn1 (stereo unspecified) gave a max response, negative = inhibition of -4.51%.
For O=C(O)CCn1cc(/C=C/C(=O)c2ccc(Cl)cc2)c(-c2cccc(Br)c2)n1, the Potency was 21.2 µM (active).
In the case of CCCNC(=O)c1cc(C2CCCCN2C(=O)OC)on1 (stereo unspecified), the max response, negative = inhibition is reported as -6.79%.
In the case of Cc1ccc(S(=O)(=O)N2[C@@H](c3ccc(Br)cc3)C(C(=O)O)=C[C@H]2CC2CCCC2)cc1, the Potency is reported as 23.8 µM (active).
Work on COc1ccc(C(O)C(O)(C(=O)OC(C)C)c2ccc(C)cc2)cc1 (stereo unspecified) yielded a max response, negative = inhibition of -13.4%.
COc1cc(-c2n[nH]c(=S)n2Cc2ccccc2)cc(OC)c1OC gave a max response, negative = inhibition of -6.45%.
With COCCNC(=O)Nc1ccc2nc(-c3ccco3)c(-c3ccco3)nc2c1 the Potency was 21.2 µM (active).
O=C1Nc2ccc(Br)cc2/C1=N/N=C/C1=C(N2CCOCC2)C(=C\c2ccccc2)/CC1 was tested, and the max response, negative = inhibition was -6.57%.
Compound Cc1ccccc1NC(=O)CCOc1ccccc1 has a max response, negative = inhibition of -11.8%.
With O=c1[nH][nH]c2c1[C@H](c1ccc(Cl)cc1)O[C@H](CCc1ccccc1)C2 the max response, negative = inhibition was -16.9%.
Work on O=C(Nc1ccncc1)Nc1ccc(F)cc1 yielded a max response, negative = inhibition of 2.49%.
In the case of Cc1cnc(NC(=O)CSc2nnc(-c3ccc(Cl)cc3Cl)n2N)s1, the Potency is reported as 23.8 µM (active).
Work on O=C1NC[C@H](CCCCN2C[C@H](Cc3ccc(O)cc3)N(CCc3ccccc3)C(=O)C2=O)N(CCc2ccccc2)C1=O yielded a max response, negative = inhibition of -1.17%.
COC(=O)[C@]12CCCCC=C1N(Cc1ccco1)C(=O)[C@H](CC(=O)NCC1CCCCC1)C2 showed a max response, negative = inhibition of -3.48%.
Compound C[C@H]1Cn2cnc(C(=O)N[C@@H](Cc3c[nH]c4ccccc34)C(=O)OC(C)(C)C)c2C(=O)N1 has a max response, negative = inhibition of -0.575%.
In the case of O=C(Nc1ccccc1Cl)/C(Cl)=C(\Cl)S(=O)c1ccccc1 (stereo unspecified), the Potency is reported as 1.34 µM (active).
Work on Cc1ccc([C@H]2N[C@]3(CCCN(Cc4ccccc4)C3=O)[C@H]3C(=O)N(Cc4ccccc4)C(=O)[C@@H]23)cc1 yielded a max response, negative = inhibition of 5.77%.
For COC(=O)c1sccc1NC(=O)c1ccc(Cl)cc1, the max response, negative = inhibition was -7.12%.
O=c1cc(-c2ccccc2)nc(N2CCCCC2)[nH]1 was tested, and the Potency was 23.8 µM (active).
In the case of COc1cccc(Nc2nnc(SCC(=O)N3CC(=O)Nc4ccccc43)s2)c1, the Potency is reported as 26.7 µM (active).
COc1ccc(N2CCN(C(=O)C3CCN(C(=O)c4ccccc4Cl)CC3)CC2)cc1 showed a max response, negative = inhibition of 1.62%.
CC1CC(=O)N(CC(=O)Nc2cccc(Cl)c2)c2ccccc2S1(=O)=O (stereo unspecified) showed a max response, negative = inhibition of -2.47%.
With COCCCn1c(=O)/c(=C/c2ccccc2OC(C)C)s/c1=C(\C#N)C(=O)Nc1ccc(C(=O)O)cc1 the max response, negative = inhibition was -29.5%.
CCOC(=O)[C@]12CCC=C1N(Cc1cccc3ccccc13)C(=O)[C@H](CC(=O)NCc1cccc(C(F)(F)F)c1)C2 gave a max response, negative = inhibition of -6.42%.
For CC(C)CCNC(=O)c1[nH]c(C(F)(F)F)nc1-c1ccccc1, the max response, negative = inhibition was -2.14%.
Cc1ccc(C(NC(=O)C2CCN(CCOc3ccc(Cl)cc3Cl)CC2)c2ccccn2)cc1 (stereo unspecified) gave a max response, negative = inhibition of -11.3%.
Compound NC(c1ccccc1)c1csc(NC(=O)Nc2cccc(C(F)(F)F)c2)n1 (stereo unspecified) has a max response, negative = inhibition of -4.96%.
Work on CCOC(=O)C1(C)CCCN(C(=O)c2cccc(Cl)c2)C1 (stereo unspecified) yielded a max response, negative = inhibition of -9.97%.
For Oc1ccccc1N1CCN(c2ncnc3sc(-c4ccccc4)cc23)CC1, the Potency was 15 µM (active).
COCCCNC(=O)c1ccc(-c2c(C)noc2C)c2ccoc12 gave a max response, negative = inhibition of -2.73%.
In the case of Cc1ccnc(NS(=O)(=O)c2ccc(NC(=O)c3ccc(S(=O)(=O)N(C)C)cc3)cc2)n1, the Potency is reported as 26.7 µM (active).
Compound CCc1nc2ccc(C(=O)N(C)CCN(C)C)cn2c1N(CC)CCOC has a max response, negative = inhibition of -14.3%.
CCOC(=O)CSc1ncc(-c2cccc(Cl)c2)cn1 showed a max response, negative = inhibition of -7.44%.
Work on NS(=O)(=O)c1ccc(NC(=O)/C=C/c2ccccc2Cl)cc1 yielded a max response, negative = inhibition of 2.86%.
In the case of COc1ccc(NC(=O)c2cc(=O)[nH]c3ccccc23)cc1S(=O)(=O)N1CCOCC1, the max response, negative = inhibition is reported as -1.4%.
Nc1ccc(C(=O)N2CCN(S(=O)(=O)c3ccc(Cl)cc3)CC2)cc1[N+](=O)[O-] gave a max response, negative = inhibition of -9.21%.
Cn1c(=O)c2cc(NC(=O)NCCc3cccs3)ccc2n1Cc1cccc(C(F)(F)F)c1 showed a max response, negative = inhibition of -2.39%.
In the case of O=C1NC[C@H](Cc2ccc(O)cc2)N(C[C@@H]2CCCN2C[C@H](Cc2ccccc2)N2C[C@H](Cc3ccccc3)N(CC3CCCCC3)C(=O)C2=O)C1=O, the max response, negative = inhibition is reported as -9.78%.
Work on CC(=O)Nc1ccc2nc(NC(=O)CS(=O)(=O)c3ccc(F)cc3)sc2c1 yielded a max response, negative = inhibition of -4.56%.
Compound CSc1ccccc1C(=O)NCc1ccccc1 has a max response, negative = inhibition of -11.2%.
O=C(NCc1cccnc1)c1ccc2nc([C@@H]3O[C@H](CO)[C@H](O)[C@H](O)[C@H]3O)[nH]c2c1 showed a max response, negative = inhibition of -4.09%.
For COc1ccc(CC(=O)NCc2nnc(SCC(=O)Nc3ncc(C)s3)n2C)cc1, the Potency was 13.4 µM (active).
In the case of CCOc1ccc(N(CC(=O)OC)S(=O)(=O)c2c(C)noc2C)cc1, the Potency is reported as 26.7 µM (active).
Work on O=C(CCC1CCCN(C(=O)c2ccc(F)c(F)c2)C1)N1CCN(c2ccccn2)CC1 (stereo unspecified) yielded a max response, negative = inhibition of -12.1%.
COc1ccc(NC(=O)C2(C)Cc3c(-c4ccc(C(N)=O)cc4)ccnc3O2)cc1 (stereo unspecified) showed a max response, negative = inhibition of -13.3%.
C[N+](C)(C)CCNC(=O)c1c[nH]c2ccccc12 gave a max response, negative = inhibition of -0.504%.
Work on COc1ccc(-n2nc3c(N4CCC(C(=O)NCc5ccccc5)CC4)nnc(C)c3c2C)cc1 yielded a max response, negative = inhibition of -9.59%.
CCc1nnc(NS(=O)(=O)c2ccc(NC(=O)c3cccc(OC(F)(F)C(F)F)c3)cc2)s1 was tested, and the max response, negative = inhibition was -23.6%.
Work on O=C(Nc1ccc(N2CCOCC2)cc1)c1ccc(-c2ccccc2[N+](=O)[O-])o1 yielded a max response, negative = inhibition of -4.38%.
N#Cc1c(N)sc2c1CCN(C(=O)OCc1ccccc1)C2 was tested, and the Potency was 23.8 µM (active).
In the case of CC(=O)N=c1ncn(CC(COC(C)=O)OC(C)=O)c2nc[nH]c12 (stereo unspecified), the max response, negative = inhibition is reported as -2.18%.
With CCCCc1ccc(S(=O)(=O)NC(=O)C2(C)CCN2C(=O)c2ccccc2)cc1 (stereo unspecified) the max response, negative = inhibition was -13.3%.
For COc1ccc(-c2nc3ccc(Br)cn3c2Cc2ccc(C)cc2)cc1OC, the max response, negative = inhibition was -11%.
With CN(C)/C=C1\C=C(c2ccccc2)OC1=O the max response, negative = inhibition was -6%.
CSCCC(NS(=O)(=O)c1ccccc1F)C(=O)N1CC=C(c2ccccc2)CC1 (stereo unspecified) showed a max response, negative = inhibition of 0.274%.
Work on Cc1ccc(/C=C2\CCn3c2nc2cc(C(=O)O)ccc2c3=O)c(C)c1 yielded a max response, negative = inhibition of -12.7%.
Compound Cc1nc2ccccn2c(=O)c1NC(=O)c1ccc(Br)o1 has a max response, negative = inhibition of -0.655%.
For COc1ccc(Br)c(Cn2c(C)c(C(=O)NCc3cccs3)sc2=O)c1, the max response, negative = inhibition was 8.23%.
In the case of C[C@@H]1CN([C@H](C)CO)C(=O)CCCn2nncc2CO[C@@H]1CN(C)C(=O)OCc1ccccc1, the max response, negative = inhibition is reported as -21.8%.
For CC(C)(C)c1ccc(C(=O)CSc2ncn[nH]2)cc1, the Potency was 20 µM (active).
COc1c(O)ccc2c1CN1CCc3cc4c(cc3C1C2)OCO4 (stereo unspecified) was tested, and the Potency was 23.8 µM (active).
